# From PubChem
# TDP1 cell noCPT – qHTS for Inhibitors of human tyrosyl-DNA phosphodiesterase 1 (TDP1): qHTS in cells in absence of CPT; DT40 Tdp1-/- hTDP1 cells, no CPT, ATP luminescence, 48 h; Potency, µM (titrated, usually from 46.2 µM), inactives show top-dose activity change, negative = growth inhibition, most hits filed as inhibitors; 420,000 tested, 15% active; AID 686978, 2013; note: potency is the fitted concentration of half-maximal effect; nearly all actives have a fitted effect of over 55% in size
#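 Cells were dispensed at 400 per well, compounds added by pin tool, plates incubated ≥48 hr at 37 °C, then CellTiter-Glo added for 30 min at room temperature before luminescence reading. Line: DT40 Tdp1-/- complemented with hTDP1; camptothecin omitted.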
# HT1080-NT tox – kills 2HG-producing HT-1080-NT fibrosarcoma cells; HT-1080-NT fibrosarcoma viability, CellTiter-Glo ATP luminescence, 48 h; Potency, µM (titrated, usually from 46.1 µM), for inactives: top-dose activity, negative = less viability, hits mostly cytotoxic; 360,000 tested, 1.6% active; AID 686970;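 note: NT is the 2HG producing partner of a matched IDH1 knockdown line; potency is the fitted concentration of half-maximal effect; 0% = DMSO-treated cells and -100% = media-only wells without cells; nearly all actives have a fitted effect of over 55% in size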
#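 Luminescent CellTiter-Glo readout after 48 hours of compound exposure at 37 degrees C defined viability of HT-1080-NT cells. Activity was normalized to DMSO wells and cell-free media wells; concentration-response curves were fitted and assigned curve classes.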
# DT40 TDP1 CPT – DT40-hTDP1 cell growth loss with CPT. 420,000 tested, 12% active. Potency, µM (titrated, usually from 46.2 µM), for inactives: at the highest dose activity change, negative = growth inhibition, hits mostly inhibitors. chicken DT40 Tdp1-/-;hTDP1 cells + 20 nM CPT, ATP luminescence, 48 h; note: potency is the fitted concentration of half-maximal effect; nearly all actives have a fitted effect of over 55% in size
#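 Chicken DT40 Tdp1-/- cells complemented with human TDP1, 400 cells/well, exposed to compounds plus 20 nM camptothecin for at least 48 h at 37 C; viability read as ATP content by CellTiter-Glo luminescence.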
# HT1080 IDH1KD tx – HT-1080 IDH1 knockdown cell toxicity (counter line); HT-1080 IDH1 knockdown viability, ATP luminescence, 48 h; AID 686971; Potency, µM (titrated, usually from 46.1 µM), without a hit: at the top dose activity, negative = toxicity, actives largely listed as cytotoxic; 360,000 tested, 2% active;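 note: potency is the fitted concentration of half-maximal effect; 0% = DMSO wells and -100% = cell-free medium wells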
#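 Cytotoxicity counter-line: IDH1KD HT-1080, 48 h, CellTiter-Glo. Curves classed by r2, magnitude and activity.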
# IL-1B inflam inh – blocks inflammasome-driven IL-1 beta release; AID 743279; 360,000 tested, 4.7% active; THP-1 LPS/ATP IL-1B secretion, AlphaLISA, 16 h; hits give low values; activity change, % at 57.5 µM; in the data active = activity change below about -50%; inconclusive = mostly about -30% to -49%
#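 THP-1 cells pretreated 1 hr with compounds (up to 57.5 uM final), then stimulated with LPS (250 ng/mL final) plus ATP (1.25 mM final); secreted IL-1B measured by AlphaLISA after 16 hr, decreased signal indicating inhibition.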
# uPA surface inh – cell surface uPA generation inhibition. Potency, µM (top dose mostly 38.3 µM), inactives show at the highest dose activity change, negative = inhibition, hits mostly inhibitors. 330,000 tested, 0.31% active. cell surface uPA generation assay, qHTS; active = well fitted inhibition curve with a large enough effect; inconclusive = small, poorly fitted or top-dose-only effect; inactive = no such curve, though single readings can be large or run the other way; tested in mouse RAW 264.7 cells; note: potency is the fitted concentration of half-maximal effect; nearly all actives have a fitted effect of over 55% in size
# The depositor's hits bear a star; ? = inconclusive; / = no result given. This is a sample that favours compounds with a hit; in the whole collection about 19% have one here. Unless noted, calls come from the whole dose curve; as a rule, active = well fitted curve in the direction sought with a large enough effect; inconclusive = small, poorly fitted or top-dose-only effect, or another doubt; inactive = no such curve, though single readings can be large; an effect the other way counts as inactive or inconclusive. Unless noted, % is set by controls: 0 for no effect and ±100 for the full control effect.
SMILES,TDP1 cell noCPT,HT1080-NT tox,DT40 TDP1 CPT,HT1080 IDH1KD tx,IL-1B inflam inh,uPA surface inh
CCc1nc(N2CCNCC2)c(C#N)c2c1CSC(C)(C)C2,?,-1%,?,3%,2,1%
CC1=C2CC3C(CC=C4C[C@@H](O)CC[C@@]43C)[C@@H]2CC[C@]12O[C@@H]1C[C@H](C)CN[C@H]1[C@H]2C (stereo not given in full),-4%,/,12%,/,/,/
CC1CC[C@]2(NC1)OC1CC3C4CC=C5CC(O)CC[C@@]5(C)C4CC[C@]3(C)C1C2C (stereo not given in full),5%,/,12%,/,/,/
COC(=O)C(O)(c1ccc(NC(=S)NC(=O)c2ccccc2)cc1)C(F)(F)F (stereo not given),-17%,?,-18%,-29%,6,-6%
O=C(Oc1ccccc1)N1CCC2(CCN(Cc3ccncc3)CC2)CC1,?,/,0%,/,/,/
CC(C#N)CCC#N (stereo not given),-7%,15%,-1%,5%,-3,8%
COc1cc2c(cc1OC)CN(c1ccc([N+](=O)[O-])c(C(F)(F)F)c1)CC2,21µM*,?,16µM*,?,-51*,-8%
NCCc1c(Cc2ccccc2)[nH]c2ccccc12,?,-4%,-23%,-12%,-26,3%
NS(=O)(=O)c1ccc(CCNC(=O)c2ccc(Cl)c(S(=O)(=O)N3CCCCC3)c2)cc1,23µM*,-41%,?,-4%,-5,-11%
O=C(COc1ccc(Cl)cc1)N1CCN(Cc2ccc([N+](=O)[O-])cc2)CC1,23µM*,-6%,?,-13%,-23,-23%
Cc1ccc2c(c1)C1CN(C)CCC1N2C(=O)c1cccnc1Cl (stereo not given),-22%,2%,-14%,4%,40,-1%
O=C1NC(=O)N(Cc2ccc(F)cc2)C(=O)/C1=C/c1cccs1,8.2µM*,?,12µM*,?,-101*,2%
COc1ccc(OCC(=O)N2CCN(CCc3ccncc3)CC2)cc1,-2%,/,-6%,/,/,/
CC(=O)OC1CC[C@]2(C)C(CCC3C2CC[C@]2(C)C(C4=CC(=O)OC4)C(OC(C)=O)CC32O)C1 (stereo not given in full),?,/,-18%,/,/,/
CC(C)(C)c1ccc(O)c(N=Cc2c(O)ccc3ccccc23)c1,16µM*,-7%,26µM*,-27%,79,-5%
CCOC(=O)C(O)(c1ccc(N(C)C(=O)COc2ccccc2)cc1)C(F)(F)F (stereo not given),0%,-7%,-9%,7%,0,5%
CC(c1nc2ccccc2c(=O)[nH]1)N(C)CCOc1ccc(Cl)cc1 (stereo not given),18µM*,0%,21µM*,6%,5,4%
CCOc1ccc(/C=C/c2nc(C#N)c(NCc3ccccc3)o2)cc1,1.2µM*,/,?,/,/,/
CCNC(=O)NC(=O)C(C)OC(=O)c1c(C)nn(Cc2ccccc2Cl)c1Cl (stereo not given),-60%,0%,?,-16%,-21,-3%
O=C(Nc1ccccc1)N1CC[C@@]2(CCCN(C(=O)Oc3ccccc3)C2)C1,-11%,/,5%,/,/,/
CCCCN1CCS(=O)(=O)N(Cc2ccccc2Br)CC(C(=O)OC)C1 (stereo not given),?,-14%,?,-9%,-4,3%
CN1CCN(c2c[nH]c(=O)[nH]c2=O)CC1,5%,2%,3%,3%,-13,0%
CCN(CC)S(=O)(=O)N1CCC(C(=O)N2CCC3(CC2)OCCO3)CC1,-27%,9%,-11%,2%,-10,-15%
COc1cccc(CSc2nc(-c3ccccc3OC)nc3c2Cc2c(CO)cnc(C)c2O3)c1,3.7µM*,/,5.8µM*,/,/,/
C(=C\c1ccccc1)/CN1CCN(CCOC(c2ccccc2)c2ccccc2)CC1,4.6µM*,/,3.7µM*,/,/,/
CC(C)Cc1nc(N2CCNCC2)c(C#N)c2c1CCC2,18µM*,1%,?,-2%,-18,1%
